# Data: the supplement of paper PMC4022240
# ± gives the standard deviation.
# T1: HaloTag-ATRX ADD domain (163-292)
# T1 chain: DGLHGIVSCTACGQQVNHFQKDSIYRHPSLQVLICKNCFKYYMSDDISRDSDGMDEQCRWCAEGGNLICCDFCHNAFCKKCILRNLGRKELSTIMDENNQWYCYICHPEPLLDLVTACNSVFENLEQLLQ
# Legend:
# Assay in all cases: peptide microarray binding signal (635 nm), min-max normalized on array (fraction of array maximum); higher = stronger binding
# [1] = target: T1, HaloTag-ATRX ADD domain (163-292)
# Protocol: (§1)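 Histone 13-mer peptides were synthesized as cellulose conjugates with a C-terminal 20-atom PEG linker and printed in triplicate on nitrocellulose. The sequence given is the unmodified backbone; PTMs (Kme1/2/3, Kac, Sph/Tph, Rme/Rme2a/Rme2s, Rcit) are listed in the label and the 'peptide modifications' condition. Slides were probed at 4 °C for 1 h with biotin-labelled (HQ)5-HaloTag reader fusions (ATRX-ADD, ING2-PHD) then streptavidin-Alexa647, or with rabbit histone antibodies then anti-rabbit Alexa647. The mean 635 nm signal of the triplicate spots was scaled 0-1 between the lowest and highest values on each array.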
# [2] = target: HaloTag-ING2 PHD (mouse Ing2 200-280)
# Protocol: as §1
# [3] = target: anti-H3K4me3 antibody ab8580
# Protocol: as §1
# [4] = target: anti-H3K9me3 antibody ab8898
# Protocol: as §1
# [5] = peptide region: H2B 1-13, peptide modifications: H2BK5ac H2BS6ph, binder concentration: 1:2,000 dilution
# [6] = peptide region: H2B 1-13, peptide modifications: H2BK5ac H2BS6ph, binder concentration: 1:10,000 dilution
# [7] = peptide region: H2B 1-13, peptide modifications: H2BK5ac H2BS6ph H2BK11ac, binder concentration: 1:2,000 dilution
# [8] = peptide region: H2B 1-13, peptide modifications: H2BK5ac H2BS6ph H2BK11ac, binder concentration: 1:10,000 dilution
# [9] = peptide region: H2B 1-13, peptide modifications: H2BS6ph, binder concentration: 1:2,000 dilution
# [10] = peptide region: H2B 1-13, peptide modifications: H2BS6ph, binder concentration: 1:10,000 dilution
# [11] = peptide region: H2A 11-23, peptide modifications: H2AK15ac, binder concentration: 1:2,000 dilution
# [12] = peptide region: H2A 11-23, peptide modifications: H2AK15ac, binder concentration: 1:10,000 dilution
# [13] = peptide region: H2A 11-23, peptide modifications: H2AK13ac H2AK15ac H2AT16ph, binder concentration: 1:2,000 dilution
# [14] = peptide region: H2A 11-23, peptide modifications: H2AK13ac H2AK15ac H2AT16ph, binder concentration: 1:10,000 dilution
binder,measurement,setting,value
PEPAKSAPAPKKG [H2B 1-13 P E P A Kac Sph A P A P K K G],peptide microarray binding signal,"[1]; peptide region: H2B 1-13, peptide modifications: H2BK5ac H2BS6ph, binder concentration: 50 nM",0.00433 ± 0.00028
same,peptide microarray binding signal,"[1]; peptide region: H2B 1-13, peptide modifications: H2BK5ac H2BS6ph, binder concentration: 500 nM",0.00467 ± 0.0018
same,peptide microarray binding signal,"[2]; peptide region: H2B 1-13, peptide modifications: H2BK5ac H2BS6ph, binder concentration: 10 nM",0.00442 ± 0.0003
same,peptide microarray binding signal,"[2]; peptide region: H2B 1-13, peptide modifications: H2BK5ac H2BS6ph, binder concentration: 100 nM",0.00872 ± 0.0029
same,peptide microarray binding signal,[3]; [5],0.00217 ± 0.0016
same,peptide microarray binding signal,[3]; [6],0.000628 ± 1.3e-05
same,peptide microarray binding signal,[4]; [5],0.000332 ± 2.6e-05
same,peptide microarray binding signal,[4]; [6],0.000865 ± 2.4e-05
PEPAKSAPAPKKG [H2B 1-13 P E P A Kac Sph A P A P Kac K G],peptide microarray binding signal,"[1]; peptide region: H2B 1-13, peptide modifications: H2BK5ac H2BS6ph H2BK11ac, binder concentration: 50 nM",0.0021 ± 2.5e-05
same,peptide microarray binding signal,"[1]; peptide region: H2B 1-13, peptide modifications: H2BK5ac H2BS6ph H2BK11ac, binder concentration: 500 nM",0.00276 ± 5.8e-05
same,peptide microarray binding signal,"[2]; peptide region: H2B 1-13, peptide modifications: H2BK5ac H2BS6ph H2BK11ac, binder concentration: 10 nM",0.00603 ± 0.00058
same,peptide microarray binding signal,"[2]; peptide region: H2B 1-13, peptide modifications: H2BK5ac H2BS6ph H2BK11ac, binder concentration: 100 nM",0.00206 ± 5.4e-05
same,peptide microarray binding signal,[3]; [7],0.00364 ± 0.00027
same,peptide microarray binding signal,[3]; [8],0.00131 ± 3.4e-05
same,peptide microarray binding signal,[4]; [7],0.00131 ± 4.4e-05
same,peptide microarray binding signal,[4]; [8],0.00185 ± 8e-05
PEPAKSAPAPKKG [H2B 1-13 P E P A K Sph A P A P K K G],peptide microarray binding signal,"[1]; peptide region: H2B 1-13, peptide modifications: H2BS6ph, binder concentration: 50 nM",0.00342 ± 3.7e-05
same,peptide microarray binding signal,"[1]; peptide region: H2B 1-13, peptide modifications: H2BS6ph, binder concentration: 500 nM",0.00543 ± 0.00012
same,peptide microarray binding signal,"[2]; peptide region: H2B 1-13, peptide modifications: H2BS6ph, binder concentration: 10 nM",0.00346 ± 0.00017
same,peptide microarray binding signal,"[2]; peptide region: H2B 1-13, peptide modifications: H2BS6ph, binder concentration: 100 nM",0.00425 ± 0.00022
same,peptide microarray binding signal,[3]; [9],0.00245 ± 6.6e-05
same,peptide microarray binding signal,[3]; [10],0.000799 ± 8.3e-06
same,peptide microarray binding signal,[4]; [9],0.00068 ± 1e-05
same,peptide microarray binding signal,[4]; [10],0.000923 ± 9.6e-06
RAKAKTRSSRAGL [H2A 11-23 R A K A Kac T R S S R A G L],peptide microarray binding signal,"[1]; peptide region: H2A 11-23, peptide modifications: H2AK15ac, binder concentration: 50 nM",0.00502 ± 0.00053
same,peptide microarray binding signal,"[1]; peptide region: H2A 11-23, peptide modifications: H2AK15ac, binder concentration: 500 nM",0.00495 ± 0.00038
same,peptide microarray binding signal,"[2]; peptide region: H2A 11-23, peptide modifications: H2AK15ac, binder concentration: 10 nM",0.00388 ± 5.4e-05
same,peptide microarray binding signal,"[2]; peptide region: H2A 11-23, peptide modifications: H2AK15ac, binder concentration: 100 nM",0.0051 ± 0.00094
same,peptide microarray binding signal,[3]; [11],0.000321 ± 6.7e-06
same,peptide microarray binding signal,[3]; [12],0.00126 ± 4.3e-05
same,peptide microarray binding signal,[4]; [11],0.0004228 ± 4.1e-06
same,peptide microarray binding signal,[4]; [12],0.00121 ± 4.9e-05
RAKAKTRSSRAGL [H2A 11-23 R A Kac A Kac Tph R S S R A G L],peptide microarray binding signal,"[1]; peptide region: H2A 11-23, peptide modifications: H2AK13ac H2AK15ac H2AT16ph, binder concentration: 50 nM",0.0063 ± 0.00011
same,peptide microarray binding signal,"[1]; peptide region: H2A 11-23, peptide modifications: H2AK13ac H2AK15ac H2AT16ph, binder concentration: 500 nM",0.0115 ± 0.00047
same,peptide microarray binding signal,"[2]; peptide region: H2A 11-23, peptide modifications: H2AK13ac H2AK15ac H2AT16ph, binder concentration: 10 nM",0.01009 ± 7e-05
same,peptide microarray binding signal,"[2]; peptide region: H2A 11-23, peptide modifications: H2AK13ac H2AK15ac H2AT16ph, binder concentration: 100 nM",0.0109 ± 0.00022
same,peptide microarray binding signal,[3]; [13],0.001265 ± 1e-05
same,peptide microarray binding signal,[3]; [14],0.00297 ± 7.6e-05
same,peptide microarray binding signal,[4]; [13],0.00107 ± 7.3e-05
same,peptide microarray binding signal,[4]; [14],0.00179 ± 3.4e-05
